This is an account of results in PubChem BioAssay (EPA / NIEHS).

Assay [1] can be described thus: BSK_3C_SRB: Viability Assessment in the BioMAP Diversity Plus: 3C Assay (AID 2283023).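 Note: cells read 24 h after compound dosing; fitted both ways against DMSO so a hit may be signal rise or drop.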 The following applies: primary human endothelial cells (HUVEC). In outline:
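Overt cytotoxicity is gauged in parallel confluent HUVEC cultures by SRB total-protein staining at the time of biomarker measurement, 24 h after dosing. Gain or loss of signal is fitted versus DMSO.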

Read-out in assay [2]: Matrix Metallopeptidase 1 (MMP1), MMP1 (gene 4312)
In words: BSK_BE3C_MMP1: BioMAP Diversity Plus: BE3C Assay for Matrix Metallopeptidase 1 (MMP1) Biomarker Activity (AID 2283024). The conditions noted are these: primary human bronchial epithelial cells; actives raise or lower the signal. In outline:
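In this multiplexed primary-cell system, human bronchial epithelium received chemicals for 24 h before an ELISA for MMP1. Values reflect bidirectional fits normalised to the DMSO baseline.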

Assay [3] is described as follows: BSK_3C_Vis: BioMAP Diversity Plus: 3C Assay for Morphology Visualization (AID 2283025).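 For AC50: light microscopy image of cell morphology used as background control; cells imaged 24 h after dosing.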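 Note: fitted both ways so gain or loss versus DMSO counts.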 The conditions noted are these: primary human endothelial cells (HUVEC). Put shortly: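 Light-microscopy morphology readout, 24 h exposure, human primary umbilical vein endothelium; analysed relative to DMSO with bidirectional fitting.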
Read-out in assay [4]: Pselectin, SELP (gene 6403)
In words: BSK_4H_Pselectin: BioMAP Diversity Plus: 4H Assay for Pselectin Biomarker Activity (AID 2283026). The conditions noted are these: primary human endothelial cells (HUVEC); actives raise or lower the signal. In outline:
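Bidirectional fits against DMSO gave the endpoint. Cells: primary human umbilical vein endothelium, chemical-treated for 24 h before ELISA detection of P-selectin.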

Assay [5] can be described thus: BSK_4H_SRB: Viability Assessment in the BioMAP Diversity Plus: 4H Assay (AID 2283027).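 For AC50: curves fitted both ways versus DMSO so AC50 may be loss or gain.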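 Note: cells exposed to compound for 24 h before staining.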 The following applies: primary human endothelial cells (HUVEC). Put shortly:
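HUVEC, 24 h post-dose; 10% TCA fix, 0.1% SRB stain, A560 nm. Total protein = overt cytotoxicity, parallel to biomarker read. Bidirectional fit vs DMSO baseline.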

Assay [6] in a line: BSK_BE3C_SRB: Viability Assessment in the BioMAP Diversity Plus: BE3C Assay (AID 2283028).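 For AC50: fitted both ways so AC50 may mark signal gain or loss versus DMSO.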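 Note: measured 24 h after chemical dosing.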 The conditions noted are these: primary human bronchial epithelial cells. In outline: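 SRB total-protein staining (0.1%, after TCA fixation) of chemically dosed human bronchial epithelial primary cells at 24 h; DMSO serves as the negative control for bidirectional curve fitting.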
Read-out in assay [7]: Thrombomodulin, THBD (gene 7056)
In words: BSK_3C_Thrombomodulin: BioMAP Diversity Plus: 3C Assay for Thrombomodulin Biomarker Activity (AID 2283029). The following applies: primary human endothelial cells (HUVEC); actives raise or lower the signal. In outline: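 In a multiplexed primary-cell system, human umbilical vein endothelium received chemical and was assayed 24 h later for thrombomodulin by ELISA. Parallel cultures were SRB-stained (0.1% SRB after 10% TCA fixation, read at 560 nm) to flag cytotoxicity.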

Read-out in assay [8]: Human Leukocyte Antigen - DR isotype (HLADR), HLA-DRA (gene 3122)
In words: BSK_BE3C_HLADR: BioMAP Diversity Plus: BE3C Assay for Human Leukocyte Antigen - DR isotype (HLADR) Biomarker Activity (AID 2283032). The conditions noted are these: primary human bronchial epithelial cells; actives raise or lower the signal. Put shortly:
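BioMAP BE3C format: human bronchial epithelium, 24 h compound treatment, ELISA detection of HLA-DR, with bidirectional analysis relative to DMSO.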

Read-out in assay [9]: Vascular endothelial growth factor receptor 2 (Homo sapiens) (UniProt P35968)
Briefly: BSK_4H_VEGFRII: BioMAP Diversity Plus: 4H Assay for Vascular endothelial growth factor receptor 2 (VEGFR2) Biomarker Activity (AID 2283031). The conditions noted are these: primary human endothelial cells (HUVEC); actives raise or lower the signal. In outline: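 In this multiplexed HUVEC system, biomarker ELISA was performed after 24 h chemical exposure. Parallel SRB staining (TCA fixation, 560 nm) tracked cytotoxicity; DMSO served as baseline.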

Read-out in assay [10]: Urokinase-type plasminogen activator receptor (uPAR), PLAUR (gene 5329)
Briefly: BSK_4H_uPAR: BioMAP Diversity Plus: 4H Assay for Urokinase-type plasminogen activator receptor (uPAR) Biomarker Activity (AID 2283030). The conditions noted are these: primary human endothelial cells (HUVEC); actives raise or lower the signal. In outline: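 Endpoint derived via bidirectional curve fitting against DMSO baseline; readout was ELISA detection of uPAR on umbilical vein endothelial cells at 24 h post-treatment, with SRB-stained parallel cultures assessing cytotoxicity.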

Active and inactive are the calls of the source. Rule for the calls: active = hit-call score of the fitted dose curve at least 0.9, where 1 is the maximum; inactive = score below 0.9.

Consider `CCN(C(=O)c1cc(C)cc(OC[C@H](C)Nc2ccncc2)c1)C(C)C`, for which the outcome in [1], in assay [2], in assay [3], in [4], in assay [5] and in [6] was inactive. Also, the result in assay [7] and in assay [8] was inactive.
For the compound `C1N2CN3CN1CN(C2)C3`, the result in assay [1], in assay [2], in assay [3], in [4], in [5] and in assay [6] was inactive. Moreover, the outcome in [7], in assay [9] and in [8] was inactive.
Turning to `O=C1CCC(N2C(=O)c3ccccc3C2=O)C(=O)N1` (stereo unspecified), the result in [1], in [2], in [3], in [4], in [5] and in assay [6] was inactive. Moreover, the result in [7] and in assay [8] was inactive.
In general, AC50 refers to the midpoint of the concentration-response curve, whichever way the signal moves. For the compound `Oc1ccc2c(c1)-c1ccccc1C2`, the values for the half-maximal activity concentration (AC50) in assay [1], in assay [3] and in assay [5] were 19.6 µM (active), 39 µM (active) and 10.2 µM (active), respectively. Further, the result in assay [2], in assay [4], in assay [6], in [7] and in [8] was inactive.
With `O=C1CCCCCN1`, the outcome in [1], in assay [2], in assay [3], in [4], in assay [5] and in assay [6] was inactive. For the same compound, the result in [7], in assay [9] and in [8] was inactive.
As for `COC(=O)c1ccccc1O`, the result in [1], in [2], in [3], in assay [4], in assay [5] and in assay [6] was inactive. Also, the outcome in [7] and in assay [8] was inactive.
`CCCN(C1CCN(C(=O)C2CCNCC2)CC1)[C@@H]1CCc2ccc(OC)cc2C1`: the result in assay [1], in [2], in assay [3], in assay [4], in assay [5] and in assay [6] was inactive. Also, the result in [7], in assay [9] and in assay [8] was inactive.
On to `Cc1ccc(C)c(O)c1`, for which the outcome in assay [1], in assay [2], in assay [3], in assay [4], in assay [5] and in [6] was inactive. Also, the outcome in assay [7] and in assay [8] was inactive.
Consider `O=C(CCCCCCCCc1cccnc1)N1CCC(C=C(c2ccccc2)c2ccccc2)CC1`, for which the AC50 was 8.88 µM (active) in assay [1]; 10.9 µM (active) in [3]; 6.41 µM (active) in [4]; 13.1 µM (active) in assay [5]; 34.2 µM (active) in assay [6]; 17.6 µM (active) in [8]. Also, the result in assay [7] was inactive.
As to `CC(C)CCCCCCOC(=O)c1ccc(C(=O)OCCCCCCC(C)C)c(C(=O)OCCCCCCC(C)C)c1`, the outcome in assay [1], in [2], in [3], in assay [4], in [5] and in assay [6] was inactive. Further, the outcome in [7] and in assay [8] was inactive.
Consider `CCNc1ccccc1`, for which the outcome in assay [1], in [2], in [3], in [4], in assay [5] and in [6] was inactive. Moreover, the outcome in assay [7], in assay [9] and in [8] was inactive.
`On1ccccc1=S`: the AC50 in [1] is 29.7 µM (active); in [2], 10.9 µM (active); in assay [3], 38.4 µM (active); in [4] it was 11.8 µM (active); in [5], 14.8 µM (active); in assay [6] it was 9.28 µM (active). The AC50 is 5.96 µM (active) in [7] and 3.31 µM (active) in assay [8].
For `O=C(O)CC(O)C(=O)O` (stereo unspecified), the outcome in [1], in [2], in assay [3], in assay [4], in assay [5] and in assay [6] was inactive. Moreover, the outcome in assay [7] and in assay [8] was inactive.
Consider `CCCCC(CC)COC(=O)c1ccc(C(=O)OCC(CC)CCCC)cc1` (stereo unspecified), for which the outcome in [1], in assay [3], in assay [4], in assay [5], in [6] and in assay [7] was inactive. In addition, the result in assay [9] and in assay [8] was inactive.
Regarding `COc1cccc(-c2ccc(/C=C\CN3CCCCCC3)cc2Cl)c1`, the concentration at half-maximal activity (AC50) was 25.8 µM (active) in [1]; 4.82 µM (active) in [2]; 14.9 µM (active) in assay [3]; 26.5 µM (active) in [4]; 27.9 µM (active) in [5]; 29.4 µM (active) in [8]. Further, the outcome in assay [6] and in assay [7] was inactive.
Take `COC(=O)c1c(Cl)c(Cl)c(C(=O)OC)c(Cl)c1Cl`: the outcome in [1], in assay [2], in assay [4], in assay [5], in [6] and in assay [7] was inactive. For the same compound, the result in assay [9] and in [8] was inactive. For the same compound, the AC50 in [3] was 39 µM (active).
For `COc1ccc2sc(C(=O)Nc3nnn[nH]3)c(OC(C)C)c2c1`, the half-maximal activity concentration (AC50) was 12.5 µM (active) in assay [1]; 14.2 µM (active) in assay [2]; 21.9 µM (active) in [3]; 4.45 µM (active) in assay [4]; 20 µM (active) in assay [5]; 19.9 µM (active) in [8]. Besides, the outcome in assay [6] and in assay [7] was inactive.
Consider `C[C@](N)(Cc1ccc(O)c(O)c1)C(=O)O`, for which the outcome in assay [1], in assay [2], in assay [3], in assay [4], in [5] and in [6] was inactive. Also, the result in assay [7] and in [8] was inactive.
As to `Nc1ccc(Nc2ccccc2)cc1`, the result in assay [1], in assay [3], in [5], in [6], in [7] and in [8] was inactive. The concentration at half-maximal activity (AC50) in assay [2] was 8.67 µM (active); in assay [4], 3.97 µM (active).
With `CC[C@H](C)C(=O)O[C@H]1C[C@@H](C)C=C2C=C[C@H](C)[C@H](CC[C@@H]3C[C@@H](O)CC(=O)O3)[C@H]21`, the concentration at half-maximal activity (AC50) in assay [1] is 9.87 µM (active); in assay [2], 33.8 µM (active); in [3], 28.3 µM (active); in [4] it was 32.9 µM (active); in assay [5], 19.9 µM (active); in assay [10], 19.9 µM (active). Besides, the AC50 in assay [8] was 35.9 µM (active). For the same compound, in assay [7], the outcome was inactive.
As to `Cc1[nH]cnc1C[C@H]1CCc2c(C)c3ccccc3n2C1=O`, the half-maximal activity concentration (AC50) was 26 µM (active) in assay [1], 18.4 µM (active) in assay [3], 21.4 µM (active) in assay [4] and 24 µM (active) in assay [5]. Also, the result in [2], in assay [6], in assay [7] and in assay [8] was inactive.
Turning to `CC(C)=CCC/C(C)=C\CO`, the outcome in [1], in [2], in assay [3], in [4], in assay [5] and in [6] was inactive. Further, the result in assay [7] and in assay [8] was inactive.
Consider `O=C(O)CCN(C1(C(=O)NO)CCCC1)S(=O)(=O)c1ccc(Oc2ccc(F)cc2)cc1`, for which the outcome in [1], in [2], in [3], in assay [4], in assay [5] and in assay [6] was inactive. Further, the outcome in assay [7] and in [8] was inactive.
For `O=c1[nH]c2ccc(S(=O)CCN3CCC(Cc4ccc(F)cc4)CC3)cc2o1` (stereo unspecified), the result in [1], in assay [2], in [3], in [4], in assay [6] and in assay [7] was inactive. Moreover, in [8], the outcome was inactive. The concentration at half-maximal activity (AC50) in assay [5] is 3.97 µM (active).
